NOMO-1 viab: STK33 inhibitor candidate reducing NOMO-1 cell viability. NOMO-1 AML viability, CellTiter-Glo luminescence, 72 h. inhibition, % (no concentration beside the values). hit rate 7.5% among 37,000; in the data active = inhibition above about 80%; inconclusive = no clear call, values can overlap the other calls
PD-1 reverse act: reversal of PD-1 mediated T-cell inhibition; primary human CD4 T cells, PD-L1 beads, CellTiter-Glo 96 h; activation, % (no concentration beside the values); 29,000 tested, under 10 active; call rule not given here;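 note: 0% = median vehicle wells and 100% = positive control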
ROS inducer: raises reactive oxygen species in U2OS cancer cells. U2OS ROS induction, H2DCF-DA fluorescence. ROS induction (% of piperlongumine), % at 10 µM. hit rate 2% among 46,000. AID 624156; in the data active = ROS induction above about 79%, passing the limit was not always enough; inconclusive = no clear call, values can overlap the other calls;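 note: 0% = DMSO vehicle median and 100% = reference compound median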
YB-1 expression: YB-1 expression inhibition. U2OS, qRT-PCR YB-1 vs CDIP delta delta Cp, 16 h; stronger effect = higher value; zero = DMSO, each unit about twofold. delta delta Cp (YB-1 minus CDIP) (test concentration not listed). hit rate 0.37% among 30,000. AID 434959;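 active = delta delta Cp rounded down to an integer at or above 3, about 3 SD of DMSO wells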;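 note: higher means less YB-1 transcript or more CDIP transcript relative to DMSO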
Active calls of the source: *. Many of the other results were omitted from the sample, so hits are more common in it than they were.

Results for O=C(Cc1cccc2ccccc12)Nc1ccc(S(=O)(=O)N2CCCC2)cc1 ?
ROS inducer: 15

Results for CC1(C)CC[C@]2(C(=O)O[C@@H]3O[C@H](CO)[C@@H](O)[C@H](O)[C@H]3O)CC[C@]3(C)C(=CCC4[C@@]5(C)C[C@H](O)[C@H](O[C@@H]6O[C@H](C(=O)O)[C@@H](O)[C@H](O)[C@H]6O)[C@@](C)(CO)C5CC[C@]43C)C2C1 (some centres not stated) ?
NOMO-1 viab: 0; PD-1 reverse act: -1; ROS inducer: 2; YB-1 expression: 0.0072

How did C[C@@H]1CN([C@@H](C)CO)C(=O)c2cccc(NC(=O)Nc3ccc4c(c3)OCO4)c2O[C@@H]1CN(C)Cc1ccc(-c2ccccc2)cc1 do in these assays?
NOMO-1 viab: 116*; PD-1 reverse act: -5; ROS inducer: 20; YB-1 expression: -0.14

How did NC(=O)c1cc2ccccc2oc1=O do in these assays?
ROS inducer: -7

Results for O=C(CCCOc1ccccc1)NC1CCCCC1 ?
ROS inducer: 1

How did CNCC(O)Cn1c2ccccc2c2ccccc21 (configuration not stated) do in these assays?
NOMO-1 viab: 7; PD-1 reverse act: -1; ROS inducer: -9

What do the screens show for `C=CCNC(=O)[C@H]1[C@@H]2C(=O)O[C@@H](c3ccccc3)[C@@H](c3ccccc3)N2[C@@H](c2ccccc2OCCO)[C@]12C(=O)N(C(=O)OCCOC)c1ccc(C#CCC(C(=O)OC)C(=O)OC)cc12`?
ROS inducer: 179*; YB-1 expression: 0.044

What do the screens show for `C=C(C)C(=O)O[C@H]1[C@H]2C(=C)C(=O)O[C@@H]2C[C@@H](C)[C@@H]2O[C@@H]2C(=O)[C@](C)(O)[C@@H]1OC(=O)C(=C)C`?
NOMO-1 viab: 119*; PD-1 reverse act: -10; ROS inducer: 29; YB-1 expression: -0.54

Results for C=CC(C)(C)[C@@]12C[C@H]3C(=O)N[C@H]([C@@H](C)CC)C(=O)N3[C@@H]1Nc1ccccc12 ?
NOMO-1 viab: 38; PD-1 reverse act: 1; ROS inducer: 6; YB-1 expression: -0.22

What do the screens show for `C[C@H]1CN([C@@H](C)CO)C(=O)Cc2cc(NS(=O)(=O)c3ccc(Cl)cc3)ccc2O[C@@H]1CN(C)Cc1ccccc1`?
NOMO-1 viab: 107*; PD-1 reverse act: -3; ROS inducer: 14; YB-1 expression: 0.41

What do the screens show for `O=C(CC1Nc2cccc3cccc(c23)NC1=O)Nc1cccc([N+](=O)[O-])c1` (configuration not stated)?
NOMO-1 viab: 61; PD-1 reverse act: -3; ROS inducer: 25

How did CCc1cccc2c(C(C(=O)c3ccccc3)c3c[nH]c4c(CC)cccc34)c[nH]c12 do in these assays?
NOMO-1 viab: 111*; PD-1 reverse act: -1; ROS inducer: 14; YB-1 expression: 0.2

How did N#Cc1c(Nc2ccccc2)sc2c(N)nc(N)nc12 do in these assays?
ROS inducer: 24

What do the screens show for `C[C@H]1CN([C@@H](C)CO)C(=O)c2cccc(NC(=O)c3cnccn3)c2O[C@@H]1CN(C)Cc1ccc(-c2ccccc2)cc1`?
NOMO-1 viab: 25; PD-1 reverse act: 0; ROS inducer: 118*; YB-1 expression: -0.22

What do the screens show for `O=C(NCc1cccc(Cl)c1)c1nc2c(nnn2Cc2ccccc2)c(=O)[nH]1`?
ROS inducer: 23

What do the screens show for `O=C(CSc1cn(CC(=O)N2CCOCC2)c2ccccc12)NCc1ccco1`?
ROS inducer: -9

How did C[C@@H]1CN([C@H](C)CO)C(=O)c2cc(NC(=O)Nc3ccc(C(F)(F)F)cc3)ccc2O[C@@H]1CN(C)Cc1ccccc1 do in these assays?
NOMO-1 viab: 89*; PD-1 reverse act: -1; ROS inducer: -17; YB-1 expression: -0.38

How did C=CCSc1n[nH]c(-c2ccc(C(F)(F)F)cc2)n1 do in these assays?
ROS inducer: -7

How did C[C@H]1CN([C@@H](C)CO)C(=O)Cc2cc(NC(=O)Cc3cn(C)c4ccccc34)ccc2O[C@@H]1CN(C)Cc1ccc(-c2ccccc2)cc1 do in these assays?
NOMO-1 viab: 122*; PD-1 reverse act: -2; ROS inducer: 52; YB-1 expression: 0.0094

How did C[C@@H]1CN([C@H](C)CO)C(=O)Cc2cc(NS(=O)(=O)c3ccc(Cl)cc3)ccc2O[C@@H]1CN(C)Cc1ccc(Oc2ccccc2)cc1 do in these assays?
NOMO-1 viab: 82*; PD-1 reverse act: 0; ROS inducer: 86*; YB-1 expression: 0.58
